Source: article PMC10668032, “Altered binding affinity of SIX1-Q177R correlates with enhanced WNT5A and WNT pathway effector expression in Wilms tumor”
Whole data set: some 33,000 sequences, median “e-score” near -0.05, cut for the highest 2% near 0.38. Many of the other results were omitted from the sample, so the highest values are more common in it than they were.

The sequences below were run against T1, SIX1-Q177R homeodomain (human, UniProt Q15475 108-198, Q177R) (assay: universal protein binding microarray; Universal all-10-mer PBM (8x60K, AMADID 030236), 300 nM GST-tagged protein, Alexa Fluor 488 anti-GST; buffer, salt, pH and temperature not stated (as in Berger); high values mean tight binding). Settings: protein: ivt; tags: N-terminal GST; dsDNA, one strand shown.
T1 sequence: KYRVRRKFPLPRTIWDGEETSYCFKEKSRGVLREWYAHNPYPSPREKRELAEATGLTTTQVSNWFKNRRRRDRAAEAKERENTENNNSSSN
Summary of the method: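 Binding was expressed as 8-mer E-scores calculated with the Universal PBM Analysis Suite. The GST-tagged homeodomains, made by in vitro transcription/translation, were applied in duplicate at 300 nM final concentration to universal 'all 10-mer' protein binding microarrays (8×60K format).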

Sequence | binding signal
ACTAGGAG | 0.219 ± 0.0299 E-score
AACCCGGG | 0.244 ± 0.0275 E-score
CACGTGCA | 0.218 ± 0.0109 E-score
ACCACGTC | 0.182 ± 0.0198 E-score
GTGTAATA | 0.451 ± 0.00861 E-score
AACGGTGT | 0.4669 ± 0.000509 E-score
ACACGAGT | 0.4013 ± 0.00247 E-score
ACCCCTGG | 0.163 ± 0.00865 E-score
AGAGGTGC | 0.19 ± 0.0288 E-score
CACTCTGC | 0.187 ± 0.0156 E-score
ACGACACG | 0.426 ± 0.0132 E-score
AAGGGGTA | 0.2871 ± 0.000587 E-score
CCTACCCC | 0.227 ± 0.00219 E-score
ACTGGTAT | 0.2685 ± 0.000262 E-score
GGACCCCC | 0.26 ± 0.0595 E-score
AACACCAA | 0.46725 ± 0.00029 E-score
GAGTCACC | 0.157 ± 0.0094 E-score
TAGAGTAA | 0.199 ± 0.00264 E-score
CTCCCGAC | 0.1532 ± 0.000212 E-score
ACGTGGTG | 0.3594 ± 0.00155 E-score
CACGCAGG | 0.264 ± 0.016 E-score
ACCTTCCT | 0.264 ± 0.0494 E-score

Sequence | binding signal
CCCCTGCA | 0.17 ± 0.016 E-score
CAGACACC | 0.456 ± 0.0151 E-score
AGGTATCA | 0.324 ± 0.0386 E-score
ACACCAAC | 0.4617 ± 0.00175 E-score
ACCACGCA | 0.24 ± 0.0201 E-score
ACCTATAC | 0.2048 ± 0.00123 E-score
TGTCGTAA | 0.163 ± 0.00414 E-score
ACACTCTC | 0.3915 ± 0.00342 E-score
CGACTAAC | 0.192 ± 0.0385 E-score
ATACCACG | 0.216 ± 0.0275 E-score
CCGGTATC | 0.284 ± 0.0126 E-score
ACGCCACT | 0.159 ± 0.00951 E-score
CCTTATAA | 0.179 ± 0.0218 E-score
CGGACACA | 0.226 ± 0.0432 E-score
ACCCCGGG | 0.302 ± 0.0198 E-score
CACACCTG | 0.389 ± 0.0159 E-score
GACACCGA | 0.486 ± 0.00613 E-score
AACACCCC | 0.4753 ± 0.00361 E-score
GGGACACC | 0.478 ± 0.0106 E-score
ACGGGTAT | 0.277 ± 0.00631 E-score
ACACAATG | 0.164 ± 0.079 E-score
CGCGATAC | 0.254 ± 0.0107 E-score

Sequence | binding signal
AGACACTG | 0.341 ± 0.0138 E-score
ATGGCCGA | 0.155 ± 0.00984 E-score
AACGGGGT | 0.205 ± 0.0313 E-score
ACCACCGC | 0.199 ± 0.00668 E-score
AGTGTACA | 0.418 ± 0.0292 E-score
ACACTCGG | 0.408 ± 0.0187 E-score
AGCACCAC | 0.272 ± 0.00962 E-score
GGTATCAA | 0.325 ± 0.0148 E-score
CACTTACC | 0.224 ± 0.032 E-score
AGTGACTC | 0.193 ± 0.0365 E-score
ACCCTATC | 0.17 ± 0.0179 E-score
CGTTACCC | 0.207 ± 0.026 E-score
ACACGTTG | 0.331 ± 0.0165 E-score
CCCACCCG | 0.194 ± 0.0228 E-score
CGGGTCTC | 0.207 ± 0.0182 E-score
GGAACACA | 0.189 ± 0.0298 E-score
CCTGATAC | 0.202 ± 0.0295 E-score
GGCGAACA | 0.198 ± 0.0404 E-score
CGTGTCTC | 0.338 ± 0.00573 E-score
CTCCTACA | 0.243 ± 0.0252 E-score
CAGCACAC | 0.269 ± 0.0132 E-score
GGGTTACA | 0.242 ± 0.0177 E-score

Sequence | binding signal
AATAAACA | 0.218 ± 0.0334 E-score
CACGGAGC | 0.163 ± 0.00672 E-score
AACAGGGG | 0.17 ± 0.00571 E-score
CGAGTACA | 0.28 ± 0.0111 E-score
AGTGTACC | 0.414 ± 0.00528 E-score
CAGACACG | 0.353 ± 0.0179 E-score
AGGATACT | 0.167 ± 0.0416 E-score
GCCGATCC | 0.19 ± 0.00748 E-score
ACGTGTTG | 0.346 ± 0.00562 E-score
CTGTGTTC | 0.175 ± 0.0413 E-score
GTCACGAC | 0.164 ± 0.0297 E-score
ACACCCGT | 0.4709 ± 0.00247 E-score
ACCATGGT | 0.2 ± 0.05 E-score
CCCCCCTA | 0.232 ± 0.01 E-score
ACTATCGA | 0.156 ± 0.0186 E-score
ACTCCCGA | 0.172 ± 0.0235 E-score
AGAACACT | 0.344 ± 0.0153 E-score
ACACAAAT | 0.167 ± 0.0837 E-score
CAACGCCG | 0.164 ± 0.00575 E-score
ACGGGATC | 0.197 ± 0.0102 E-score
CGGATAAC | 0.213 ± 0.00738 E-score
CGGTACAC | 0.4352 ± 0.00226 E-score
